Screening results (PubChem BioAssay)
Most compounds without a hit are left out; they make up all but 12% or so of the library.
HP1b binding inh: HTS for Inhibitors of HP1-beta Chromodomain Interactions with Methylated Histone Tails. AlphaScreen HP1-beta / biotin-H3K9me3 peptide binding. Potency, µM (series often up to 114 µM), for the others: at the top dose activity change, negative = inhibition, hits mostly inhibitors. 0.56% of 390,000 active. Chromobox protein homolog 1 (Homo sapiens), P83916. AID 540317, 2011; further: nearly all actives have a fitted effect of over 70% in size
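AlphaScreen: HP1-beta (50 nM) preformed 30 min with biotin-H3(1-18)K9me3 peptide (50 nM) in PBS pH 7.4, 0.01% Tween-20. Compound added for 30 min at RT, then streptavidin donor/nickel chelate acceptor beads (10 ug/mL) for 30 min.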
JMJD2A Tudor: qHTS Assay for Inhibitors of JMJD2A-Tudor Domain; Potency, µM (series often up to 114 µM), inactives show top-dose activity change, negative = inhibition, most hits filed as inhibitors; 4.4% of 390,000 active; Lysine-specific demethylase 4A (Homo sapiens), O75164; AlphaScreen JMJD2A-Tudor / H3K4me3 peptide binding; further: on the % scale 0 is the no-effect control and ±100 the full control effect; nearly all actives have a fitted effect of over 50% in size
Sfp inh: qHTS Assay for Inhibitors of Bacillus subtilis Sfp phosphopantetheinyl transferase (PPTase). 4'-phosphopantetheinyl transferase ffp (Bacillus subtilis), Q9F4F7. Biochemical Sfp PPTase activity, qHTS. Potency, µM, for the others: largest response in the series, negative = inhibition, actives largely listed as inhibitors. 3.5% of 310,000 active. AID 1490, 2009;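 further: the enzyme is Sfp with the accession as filed and its product quenches rhodamine fluorescence; 0% = enzyme reaction without inhibitor and -100% = no enzyme wells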
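Fluorescence-quenching assay with 15 nM Sfp, 5 uM rhodamine-CoA and 12.5 uM BHQ-2-labelled ybbR peptide in pH 7.6 Hepes/MgCl2 buffer. Enzyme was pre-incubated with compound for 15 min at room temperature. Rate was taken from the 30-min fluorescence change (525/598 nm).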
L3MBTL1 block: qHTS Assay for the Inhibitors of L3MBTL1; Lethal(3)malignant brain tumor-like protein 1 (Homo sapiens), Q9Y468; AlphaScreen L3MBTL1–H3K9me1 peptide binding; Potency, µM (doses to about 57.1 µM), inactives show top-dose activity, negative = inhibition, hits mostly inhibitors; 0.66% of 230,000 active; further: on the % scale 0 is the no-effect control and ±100 the full control effect; nearly all actives have a fitted effect of over 60% in size
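AlphaScreen proximity signal between nickel-chelate acceptor and streptavidin donor beads (final 10 ug/mL) reports binding of 50 nM L3MBTL1 to 75 nM biotin-H3 K9me1 peptide; complex incubated with compounds 30 min at room temperature; cefsulodin titration as control.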
BAZ2B inh: qHTS Assay for Inhibitors of BAZ2B | Bromodomain adjacent to zinc finger domain protein 2B (Homo sapiens), Q9UIF8 | 4.4% of 360,000 active | AlphaScreen BAZ2B-H3K14Ac peptide displacement | AID 504333, 2011 | Potency, µM (doses to about 114 µM), without a hit: at the top dose activity change, negative = inhibition, most hits filed as inhibitors; further: on the % scale 0 is the no-effect control and ±100 the full control effect; nearly all actives have a fitted effect of over 60% in size
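Inhibition is scored as reduced AlphaScreen emission. The BAZ2B/b-H3(5-23)K14Ac complex (50 nM each) in PBS pH 7.4, 0.01% Tween-20 meets compound (up to 110 uM) for 30 min at RT before bead addition.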
G9a inh: qHTS Assay for Inhibitors of Histone Lysine Methyltransferase G9a; 8.8% of 350,000 active; AID 504332, 2011; Potency, µM (highest dose often 102 µM), without a hit: at the top dose activity, negative = inhibition, most hits filed as inhibitors; G9a H3K9 monomethylation, AlphaScreen, 2 h; Histone-lysine N-methyltransferase EHMT2 (Homo sapiens), Q96KQ7; further: on the % scale 0 is the no-effect control and ±100 the full control effect; nearly all actives have a fitted effect of over 75% in size
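Chemiluminescent proximity detection of H3K9 monomethylation, read after 10 min bead incubation in the dark. Reaction: 20 nM G9a, 500 nM biotin-H3K9 peptide, 20 uM SAM cofactor, 2 h, room temperature, following 15 min enzyme-compound preincubation.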
An asterisk follows results filed as active; [ ] = dose if it differs, or a comment. The call rests on the fitted dose curve; in most records, active means well fitted curve in the direction sought with a large enough effect; inconclusive means small, poorly fitted or top-dose-only effect, or another doubt; inactive means no such curve, though single readings can be large; an effect the other way counts as inactive or inconclusive. Potency means the concentration at half of the fitted maximal effect.

How did COC(=O)c1ccccc1NC(=O)Cn1c(=O)nc(-c2ccccc2)c2cc(Cl)ccc21 do in these assays?
HP1b binding inh: 15%; JMJD2A Tudor: -12%; BAZ2B inh: -7%; G9a inh: 6%[59 µM]

How did Cc1ccc(-c2[nH]c3ccccc3c2C(C[N+](=O)[O-])c2ccco2)cc1 (stereo unspecified) do in these assays?
HP1b binding inh: -7%; JMJD2A Tudor: inconclusive; Sfp inh: 20%; BAZ2B inh: -2%; G9a inh: inconclusive

How did CN(C)c1oc(-c2ccccc2[N+](=O)[O-])nc1C#N do in these assays?
HP1b binding inh: inconclusive; JMJD2A Tudor: 16µM*; Sfp inh: 10µM*; L3MBTL1 block: -12%; BAZ2B inh: -38%; G9a inh: 7.1µM*

Results for CC(C)=C1C2CCC1C(C(=O)Nc1cc(C)cc(C)c1)C2C(=O)O (stereo unspecified) ?
HP1b binding inh: 43%; JMJD2A Tudor: 1%; Sfp inh: -18%; L3MBTL1 block: -7%; BAZ2B inh: -31%; G9a inh: 40µM*

Results for c1ccc(N2CCN(c3nc4ccccc4n4nnnc34)CC2)cc1 ?
HP1b binding inh: 48%; JMJD2A Tudor: 1%; Sfp inh: -17%; L3MBTL1 block: 3.5µM*; BAZ2B inh: 12%; G9a inh: 7%[59 µM]

How did COc1cccc(/C=N/NC(=O)c2c(C)nc3ccc(Cl)cn23)c1O do in these assays?
HP1b binding inh: 23%; JMJD2A Tudor: 56µM*; Sfp inh: 31%; BAZ2B inh: 8.9µM*; G9a inh: -10%

Results for CC1S/C(=N/N=C/c2ccco2)N(Cc2ccc(F)cc2)C1=O (stereo unspecified) ?
HP1b binding inh: 16%; JMJD2A Tudor: -17%; Sfp inh: -7%; BAZ2B inh: inconclusive; G9a inh: 50µM*

What do the screens show for `O=C(CSc1oc(-c2ccco2)nc1S(=O)(=O)c1ccccc1)NCC1CCCO1` (stereo unspecified)?
HP1b binding inh: 23%; JMJD2A Tudor: -10%; Sfp inh: -10%; L3MBTL1 block: inconclusive; BAZ2B inh: 11%; G9a inh: inconclusive

What do the screens show for `CN(C)c1ccc(-c2noc(C3CCN(S(=O)(=O)c4cccc(Cl)c4)CC3)n2)cc1`?
HP1b binding inh: 2%; JMJD2A Tudor: inconclusive; Sfp inh: 13%; BAZ2B inh: inconclusive; G9a inh: inconclusive

Results for Cc1cc(C)c(C#N)c(SCC(=O)Nc2cccc(S(=O)(=O)N3CCCC3)c2)n1 ?
HP1b binding inh: 42%; JMJD2A Tudor: -8%; L3MBTL1 block: 4%; BAZ2B inh: -3%; G9a inh: 50µM*

Results for O=C1c2ccccc2C(=O)C1c1cc2ccccc2cn1 ?
HP1b binding inh: 65%; JMJD2A Tudor: -23%

Results for O=[N+]([O-])c1ccc(/C=N/N2CCN(c3ccncc3S(=O)(=O)N3CCCCC3)CC2)cc1 ?
HP1b binding inh: 4%; JMJD2A Tudor: -24%; Sfp inh: 9%; L3MBTL1 block: -5%; BAZ2B inh: 0%; G9a inh: 22%[59 µM]

Results for CSCCC(NC(=O)C1CCCCC1)C(=O)Nc1ccc(F)c(Cl)c1 (stereo unspecified) ?
HP1b binding inh: 18%; JMJD2A Tudor: -16%; BAZ2B inh: -3%; G9a inh: -28%[59 µM]
